A selection: hits, their analogues and other compounds. The true share with any hit is near 4.5%.
Gli-Sufu antag: antagonists of Gli-Sufu signaling | inhibition, % at 5 µM | AID 588413 | 340,000 compounds, 0.74% hits | Sufu-KO-LIGHT fibroblasts, Gli luciferase reporter luminescence;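 active = inhibition above about 55%, limit read from the data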;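 note: 0% = DMSO-treated cells and 100% = wells with medium but no cells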
Mdm2 MdmX PPI: human Mdm2/MdmX binding inhibition. 330,000 compounds, 3% hits. inhibition, % at 8 µM. SaOS-2 split-luciferase Mdm2/MdmX complementation, luminescence. O15151+Q00987;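 active = inhibition of at least 50% at 8 µM in the primary screen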
Target sequence (O15151 whole entry, looked up): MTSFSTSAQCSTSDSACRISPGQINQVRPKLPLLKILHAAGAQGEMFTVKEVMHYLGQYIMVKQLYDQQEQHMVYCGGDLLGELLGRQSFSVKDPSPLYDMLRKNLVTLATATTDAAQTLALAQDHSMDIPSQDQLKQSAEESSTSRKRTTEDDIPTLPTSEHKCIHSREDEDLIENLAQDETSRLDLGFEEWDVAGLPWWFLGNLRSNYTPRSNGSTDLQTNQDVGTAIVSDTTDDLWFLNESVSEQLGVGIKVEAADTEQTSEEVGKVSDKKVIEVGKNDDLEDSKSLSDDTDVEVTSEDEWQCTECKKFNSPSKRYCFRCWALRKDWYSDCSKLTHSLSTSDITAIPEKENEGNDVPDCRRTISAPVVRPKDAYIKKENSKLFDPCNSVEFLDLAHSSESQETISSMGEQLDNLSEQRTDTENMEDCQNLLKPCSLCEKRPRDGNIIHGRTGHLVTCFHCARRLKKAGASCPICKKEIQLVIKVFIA
Target sequence (Q00987 whole entry, looked up): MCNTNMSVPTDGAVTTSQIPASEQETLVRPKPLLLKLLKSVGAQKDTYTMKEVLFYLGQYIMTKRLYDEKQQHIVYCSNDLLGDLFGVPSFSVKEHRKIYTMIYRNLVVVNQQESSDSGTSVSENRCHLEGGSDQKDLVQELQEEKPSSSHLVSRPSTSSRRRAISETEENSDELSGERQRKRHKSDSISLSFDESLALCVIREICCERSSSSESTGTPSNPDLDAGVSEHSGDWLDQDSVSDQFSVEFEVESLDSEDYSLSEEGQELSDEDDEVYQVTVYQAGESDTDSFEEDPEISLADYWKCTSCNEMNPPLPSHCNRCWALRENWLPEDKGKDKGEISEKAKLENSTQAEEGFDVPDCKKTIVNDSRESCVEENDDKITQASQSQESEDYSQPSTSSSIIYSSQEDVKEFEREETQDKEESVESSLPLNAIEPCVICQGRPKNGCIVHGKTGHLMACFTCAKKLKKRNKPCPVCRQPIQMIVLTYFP
CSC inhib: cancer stem cell inhibition; cancer stem cell-like cells viability, luminescence; inhibition, % at 7.5 µM; 300,000 compounds, 1.1% hits; in the data active = inhibition above about 75%; tested in HMLE shEcad cells
aSyn UTR inh: MLPCN primary screen, SNCA 5' untranslated region; inhibition, % (tested at 7.5 µM); 300,000 compounds, 0.82% hits; AID 1813; alpha-synuclein 5'UTR reporter, inhibitor activity; in the data active = inhibition above about 60%;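 note: H4 neuroglioblastoma cells stably carrying SNCA 5'UTR luciferase fusion; 0% = DMSO wells and 100% = positive control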
697 NFkB inh: lowers PMA/ionomycin-induced NF-kB signal in 697 B cells; inhibition, % at 4 µM; AID 435022; 697 B-cell NF-kB luciferase reporter, 16 h; 330,000 compounds, 0.33% hits; in the data active = inhibition above about 35%
Jurkat NFkB inh: lowers PMA/ionomycin-induced NF-kB signal in Jurkat cells | PMA/ionomycin-induced NF-kB luciferase reporter, luminescence | inhibition, % at 4 µM | 330,000 compounds, 0.53% hits | AID 435003; in the data active = inhibition above about 50%
Mdm2 MdmX conf: human Mdm2/MdmX binding inhibition, confirmed. shares compounds with Mdm2 MdmX PPI. luminescent assay. inhibition, % at 8 µM. 10,000 compounds, 55% hits. AID 489028; in the data active = inhibition above about 40%
FLuc counter: inhibits full-length luciferase, flagging false Mdm2/MdmX hits | shares compounds with Mdm2 MdmX PPI | SaOS-2 full-length luciferase counterscreen, luminescence | inhibition, % at 8 µM | 6,200 compounds, 77% hits;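 active = mean inhibition at 8 µM reaching about 37%, which flags the compound as non-specific, limit read from the data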;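 note: p53-null SaOS-2 cells with luciferase driven by a doxycycline-inducible promoter; compound on cells about two nights before reading with doxycycline added after day one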
An asterisk follows results filed as active; / = no result shown.

SMILES | Gli-Sufu antag | Mdm2 MdmX PPI | CSC inhib | aSyn UTR inh | 697 NFkB inh | Jurkat NFkB inh | Mdm2 MdmX conf | others
O=C(Oc1c(CN2CCOCC2)cc(Cl)c2cccnc12)c1ccccc1Br | -4.2 | 51.8* | 19.0 | 47.9 | 5.1 | 7.3 | 32.4
O=C(c1ccc(Br)cc1)c1sc(N2CCOCC2)nc1-c1ccccc1 | 7.1 | 24.1 | 59.1 | -5.5 | -0.7 | -4.6 | /
CC(=O)c1ccc(Nc2cc(C)nc3c(C)cc(C)cc23)cc1 | 23.2 | 64.0* | -7.3 | 21.1 | -66.5 | 47.8 | 61.2* | FLuc counter=65.4*
CC(=O)Nc1ccc(S(C)(=O)=O)c(C)c1 | 1.3 | -12.3 | / | -5.6 | -11.9 | -10.2 | /
Cc1ccc(C(=O)O)cc1NC(=S)NC(=O)Cc1ccccc1 | -21.2 | 11.2 | -4.0 | 19.9 | 8.0 | -4.1 | /
C/C(=N/OC(=O)c1ccccc1)c1oc(C)nc1C | -0.7 | -6.0 | -8.1 | -22.7 | -8.4 | 2.7 | /
CC(=O)Nc1ccc(Nc2nc(-c3c(C)nc4ccccn34)cs2)cc1 | 13.5 | 66.2* | 59.1 | 86.6* | -58.6 | 40.5 | 46.9* | FLuc counter=66.0*
Clc1ccc(C2=Nn3c(nnc3-c3n[nH]c4c3CCC4)SC2)cc1Cl | 16.8 | 89.4* | 32.3 | 50.8 | 20.6 | 20.4 | 68.8* | FLuc counter=34.0
O=C(Nc1cccc(Cl)c1)c1nc[nH]c1C(=O)NCCCCNC(=O)c1[nH]cnc1C(=O)Nc1cccc(Cl)c1 | 4.9 | 86.4* | / | / | 2.2 | 3.2 | -19.2
O=C(COc1ccccc1[N+](=O)[O-])Nc1ccc2c(c1)CCC2 | -31.7 | -80.3 | -2.5 | / | -64.9 | -65.0 | /
O=C(O)Cc1sc(NC2CCCCC2)nc1-c1ccc(Cl)cc1 | -8.7 | 0.1 | 2.7 | -56.4 | -47.1 | -9.5 | /
CC(C)Cc1nc2oc3c(NCC4CCCO4)ncnc3c2c2c1CCC2 (centres undefined) | 13.1 | 53.1* | 23.2 | 25.0 | -6.5 | 33.5 | 54.9* | FLuc counter=75.2*
CC1(C)CC(=O)C2=C(C1)Oc1ncn(CCCO)c(=N)c1C2c1ccccc1 (centres undefined) | 8.4 | 5.4 | -7.4 | -3.2 | -4.8 | -6.4 | /
Cc1ccc2c(c1)C(=O)N1[C@H]3c4cc(C)ccc4OC[C@@H]3[C@H](c3ccccc3)[C@]1(C)C(=O)N2 | 4.9 | 54.0* | 42.5 | / | 14.7 | 2.9 | 42.9* | FLuc counter=38.2*
Cc1ccc(C(=O)Nc2ccc(NC(=O)c3cccs3)cc2)cc1[N+](=O)[O-] | 6.4 | 86.7* | -15.5 | -21.0 | 0.4 | 3.2 | 23.7 | FLuc counter=107.5*
Cc1sc(NC(=O)c2ccco2)c(C(c2cccnc2)N2CCN(c3ccc(F)cc3)CC2)c1C (centres undefined) | 39.5 | 45.1 | 23.6 | -24.2 | 28.8 | 38.3 | /
O=c1c2cc3ccccc3n2cnn1Cc1ccccc1F | 1.5 | 53.7* | -10.7 | 39.0 | -8.7 | 16.8 | 40.6* | FLuc counter=84.1*
CCC(=O)OCCNc1cc(SCCC(=O)OC)c2nonc2c1[N+](=O)[O-] | -1.5 | 16.7 | -8.6 | 2.8 | -10.0 | 25.5 | /
O=C(NCCCO)C(=O)NCc1ccncc1 | -4.7 | -5.2 | 10.0 | 10.4 | 0.2 | -5.8 | /
CC(C(=O)N(C)C1CCS(=O)(=O)C1)N1C(=O)/C(=C/c2ccc(F)cc2)SC1=S (centres undefined) | 8.8 | 35.5 | 30.5 | -19.0 | -29.0 | 7.8 | /
NS(=O)(=O)c1ccc(CCNS(=O)(=O)c2cccc3nsnc23)cc1 | 1.5 | -13.6 | / | 11.3 | 16.1 | -0.3 | /
Cc1sc(NC(=O)c2ccco2)c(C(c2ccc(F)cc2)N2CCN(C)CC2)c1C (centres undefined) | 10.4 | 53.5* | -1.0 | -31.5 | -24.4 | -8.7 | 36.0 | FLuc counter=73.7*
COC(=O)C1=C(C(=O)OC)[C@@H]2N(Cc3ccccc3)c3ccccc3[C@@]23C[C@@H](C(=O)OC)N(C(=O)c2cccs2)C3=N1 | -0.3 | 59.7* | 32.8 | -12.2 | 11.0 | 7.1 | 21.1
CC1CCC2C(=O)N(c3cccc(C(=O)Nc4ccccc4Cl)c3)C(=O)C2C1 (centres undefined) | -9.7 | -20.7 | -3.6 | -3.6 | -7.6 | 8.9 | /
Cc1ccc(-n2c(O)c(/C=N/NC(=O)C3COc4ccccc4O3)c3ccccc3c2=O)cc1 (centres undefined) | 0.3 | 60.4* | / | -22.0 | -26.6 | -14.9 | -1.6
SMILES | Gli-Sufu antag | Mdm2 MdmX PPI | CSC inhib | aSyn UTR inh | 697 NFkB inh | Jurkat NFkB inh | Mdm2 MdmX conf | others
NS(=O)(=O)c1cccc(NC(=O)CSc2nc3ccccc3c(=O)n2CC2CCCO2)c1 (centres undefined) | -7.9 | 8.2 | / | / | 24.8 | 14.9 | /
CCN(CCO)c1nc(NCc2ccccc2)c2cnn(C)c2n1 | -9.9 | 8.6 | 57.8 | 23.5 | -14.5 | -1.5 | /
CCOc1ccccc1NC(=O)CCSc1nc2n[nH]c(C)c2c(=N)n1-c1ccccc1Cl | 3.6 | 28.0 | 12.8 | 36.1 | 5.0 | -5.0 | /
COc1ccc(N2CC(O)=C(c3nc(-c4ccc(F)cc4)cs3)C2=N)cc1 | -3.8 | 16.8 | / | -0.4 | 3.2 | -9.2 | /
Cc1sc2ncnc(SCC(=O)N3CCC(c4noc5ccc(F)cc45)CC3)c2c1C | -16.4 | 21.8 | -6.5 | / | -12.5 | 7.8 | /
CCn1c(CC(=O)Nc2ccc(C)c(Cl)c2)nnc1SCC(=O)Nc1nc(C)cs1 | 1.8 | 62.8* | 0.3 | 10.7 | -18.0 | -10.3 | -1.9
Cc1ccccc1NC(=O)Cc1nnc(NC(=O)Nc2ccccc2F)s1 | -7.0 | 77.4* | 14.9 | -19.9 | -11.1 | -6.4 | 9.6
CN1C[C@@H]2C(c3ccc(Cl)nc3)C3(c4ccc(C#N)cc4)CC2(C3)[C@H]1c1ccccc1 (some centres undefined) | 35.5 | 7.7 | 1.1 | 14.3 | -20.0 | 8.3 | /
O=C(Nc1nc(-c2ccccn2)cs1)c1cc(S(=O)(=O)N2CCOCC2)ccc1F | -7.0 | 53.3* | / | / | -3.6 | -15.0 | 28.6
COc1cc(NC(=S)NC(=O)c2cc(C)cc(C)c2)ccc1NC(=O)c1cccs1 | -0.9 | 16.9 | 13.6 | 13.5 | -14.3 | 2.2 | /
COc1ccc(CNC(=O)c2cc3c(=O)n4cccc(C)c4nc3n(CC3CCCO3)c2=N)cc1 (centres undefined) | 26.7 | 34.6 | 16.3 | -9.9 | -12.7 | -15.8 | /
Cc1ccc(C)c(NC(=S)NCc2ccc3[nH]c4c(c3c2)CCCC4)c1 | 2.1 | 63.6* | / | 13.8 | -9.8 | 14.6 | 13.3
Cc1ccc(C2=CC(=O)C[C@H](c3ccc4c(c3)OCO4)C2)cc1 | -2.0 | 22.9 | 41.7 | / | -9.2 | 3.6 | /
COc1ccc(NC(=O)CSc2nc(-c3ccc(C)cc3)cc(C(F)(F)F)c2C#N)cc1 | 6.1 | 26.4 | -15.0 | -19.5 | -91.3 | -31.0 | /
O=C(/C=C/c1cccs1)Nc1ccncc1 | -13.8 | 11.5 | -7.2 | -126.1 | -38.4 | -3.7 | /
Cc1nnc(NC(=O)c2nc(S(=O)(=O)Cc3ccccc3C)ncc2Cl)s1 | 10.8 | 94.7* | 84.5* | -38.7 | -98.9 | 3.9 | 71.0* | FLuc counter=51.8*
CC(=O)Nc1ccc(NC(=O)c2sc(-c3ccccc3)nc2C)cc1 | 4.1 | 14.3 | -0.8 | -3.1 | -16.9 | 3.2 | /
Cc1cccc(C2(c3cccc(C)c3)CC2C(=O)Nc2ccc([N+](=O)[O-])cc2O)c1 (centres undefined) | 38.8 | 90.1* | / | 20.1 | -30.5 | -1.0 | 94.3* | FLuc counter=50.8*

Screens from PubChem.
